# Most compounds without a hit are left out; they make up all but 8% or so of the library.
# HT1080-NT tox = kills 2HG-producing HT-1080-NT fibrosarcoma cells | 1.6% of 360,000 active | Potency, µM (top dose mostly 46.1 µM), usual class: cytotoxic | HT-1080-NT fibrosarcoma viability, CellTiter-Glo ATP luminescence, 48 h | AID 686970;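 note: NT is the 2HG producing partner of a matched IDH1 knockdown line; nearly all actives have a fitted effect of over 55% in size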
#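 Viability of the 2HG-overproducing fibrosarcoma line after 48 hours of compound exposure at 37 degrees C was determined by luminescence with CellTiter-Glo, and concentration-effect curves were then fitted and categorized.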
# KB-V1 MDR tox = KB-V1 MDR subline cytotoxicity. KB-V1 MDR cells viability, CellTiter-Glo, 72 h. Potency, µM (series often up to 46.1 µM), most hits filed as cytotoxic. AID 1347076. 3.4% of 400,000 active; note: nearly all actives have a fitted effect of over 60% in size
#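 In this primary screen, KB-V1 cells overexpressing P-gp are incubated with library compounds (lowest to highest concentration) for 72 h at 37 degrees C before a luminescent ATP viability read.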
# HT1080 IDH1KD tx = toxicity to HT-1080 IDH1 knockdown cells (counter line); HT-1080 IDH1 knockdown viability, ATP luminescence, 48 h; AID 686971; Potency, µM (series often up to 46.1 µM), usual class: cytotoxic; 2% of 360,000 active
#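 CellTiter-Glo luminescence after 48 h compound exposure at 37 degrees C of IDH1-knockdown HT-1080 cells in 5% FBS RPMI. %Activity scaled between DMSO wells and cell-free media wells, with curves fitted and assigned curve classes.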
# MCF10A rerep = induces DNA re-replication in MCF 10a normal breast cells. Potency, µM (titrated, usually from 46.1 µM), most hits filed as activators. MCF 10A DNA re-replication, Hoechst nuclear intensity, 48 h. 2.9% of 350,000 active; note: nearly all actives have a fitted effect of over 50% in size
# KB-3-1 tox = kills parental KB-3-1 adenocarcinoma cells | KB-3-1 viability, CellTiter-Glo ATP luminescence, 72 h | Potency, µM (titrated, usually from 46.1 µM), usual class: cytotoxic | 1.4% of 400,000 active | AID 1347075; note: nearly all actives have a fitted effect of over 60% in size
#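 Using CellTiter-Glo luminescence, growth of non-resistant KB-3-1 adenocarcinoma cells is assessed 72 h after pin-tool compound addition at 37 °C. Normalized responses across the concentration series yield fitted curves.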
# SW480 rereplic = induces DNA re-replication in SW480 colon adenocarcinoma cells | 1.8% of 340,000 active | SW480 DNA re-replication, Hoechst DNA content imaging, 48 h | Potency, µM (top dose mostly 46.1 µM), most hits filed as activators; note: nearly all actives have a fitted effect of over 55% in size
#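 SW480 cells exposed to compounds for 48 hr at 37 C, 5% CO2, then Hoechst-stained 40 min. Nuclear DNA content imaged by fluorescence scanning (405 nm excitation, 500-530 nm emission); re-replication scored as increased high-intensity nuclei.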
# Numbers stand for hits; . = inactive; ? = inconclusive; / = not tested or not shown. Calls come from the whole dose curve; as a rule, active = well fitted curve in the direction sought with a large enough effect; inconclusive = small, poorly fitted or top-dose-only effect, or another doubt; inactive = no such curve, though single readings can be large; an effect the other way counts as inactive or inconclusive.
SMILES,HT1080-NT tox,KB-V1 MDR tox,HT1080 IDH1KD tx,MCF10A rerep,KB-3-1 tox,SW480 rereplic
COc1cccc(C(=O)Nc2ccc(N3CCN(C(=O)c4cccs4)CC3)cc2)c1,?,2.3µM,2.6µM,13µM,5.2µM,5.8µM
COc1ccc2c(c1)[C@]1(C[C@H](O)CO1)C(=O)N2C,.,.,.,/,.,/
Cc1cccc(OCC(O)CN2CCc3ccccc3C2)c1 (configuration not stated),.,.,.,.,.,.
CCN1CCN(CCCNC(=O)c2cc3c(s2)-c2ccccc2OC3)CC1,?,?,?,?,.,?
O=C1c2cccc3c([N+](=O)[O-])ccc(c23)C(=O)N1Cc1cccnc1,8.2µM,.,12µM,18µM,?,?
CCN1CCN(Cc2cc(=O)oc3ccc(C)cc23)CC1,.,.,.,.,.,.
O=C(c1ccc(S(=O)(=O)c2ccccc2Cl)c([N+](=O)[O-])c1)N1CCCCCC1,.,2.3µM,.,?,?,?
O=C(c1ccco1)N1CCN(C(=O)N2c3ccccc3Sc3ccccc32)CC1,?,0.651µM,?,.,0.517µM,.
O=C(Nc1cccc(-c2nnc(-c3ccccc3)o2)c1)C1CC1,.,10µM,.,.,.,.
Cc1c(C(=O)N2CCN(S(C)(=O)=O)CC2)oc2ccccc12,.,.,.,.,.,.
CN(C(=O)c1cccc(NC(=O)Cc2cccc(NC(=O)C3CCN(C(=O)C4CCC4)CC3)c2)c1)C1CCC1,.,.,.,.,.,?
FC(F)(F)c1cccc(-c2ccn3ncnc3n2)c1,.,20.6µM,.,.,.,.
Cc1cc([N+](=O)[O-])nn1CC(=O)NCc1ccccc1,.,.,.,.,.,.
CCN(CC)S(=O)(=O)c1ccc(C(=O)Nc2nnc(C(C)C)s2)cc1,.,?,.,.,.,.
O=C(NCCc1ccccc1Cl)c1sc2ncccc2c1-n1cccc1,/,.,/,/,.,/
c1ccc2c(C3=NNC(=NC4CC4)SC3)c[nH]c2c1,.,.,.,.,.,.
CCOC(=O)c1nc(Nc2ccc(C)cc2)c2ccccc2n1,.,?,.,.,.,?
COc1ccc(Br)cc1-c1nc(CCl)cs1,.,.,.,.,.,.
CC(C)C(=O)N1CCN(c2ccc([N+](=O)[O-])cc2Cl)CC1,.,20.6µM,.,.,.,.
O=C(N1CCN(c2ccccn2)CC1)N1c2ccccc2Sc2ccccc21,0.891µM,1.84µM,0.891µM,?,0.581µM,0.651µM
CN1CCN(Cc2nnc(-c3ccccc3)o2)CC1,.,.,.,.,.,.
Cc1cc(C(C)(C)C)cc(C)c1S(=O)(=O)N1CC(=O)Nc2ccccc21,.,.,?,18.4µM,.,?
COc1cc2ccccc2cc1C(=O)Nc1ccc(Cc2ccncc2)cc1,.,9.2µM,?,21µM,18µM,18µM
COc1ccccc1NC(=O)c1nc[nH]c1C(=O)Nc1ccccc1OC,.,.,.,.,.,.
O=C(COc1ccccc1F)Nc1ccc2[nH]c(=O)[nH]c2c1,.,6.51µM,.,.,?,.
CCN(CC)CCn1c2ccccc2c2cnc(N=CN(C)C)c(C#N)c21,?,?,?,20.6µM,?,.
CCCCCc1c(-c2ccccc2F)ncn1CCc1ccccc1OC,?,18µM,?,/,?,/
O=C(Cn1cnc2c(OCc3ccccc3)ncnc21)NCc1ccccc1,?,.,?,?,.,15µM

# Screening results: PubChem, National Center for Advancing Translational Sciences (NCATS)
